PubChem BioAssay (Tox21)
“And” between values parts separate entries of the source, which are not always exact repeats. Identical values can stand only once. Inconclusive results are not listed. Entries that show only a call come without a potency. The source made the active and inactive calls. Unless noted, the call rests on the fitted dose curve; in most records, active means well fitted curve in the direction sought with a large enough effect in the repeat runs; inconclusive means weak or mixed curves; inactive means no such curve, though single readings can be large; an effect the other way counts as inactive or inconclusive.

Assays:
[1] = qHTS assay to identify small molecule antagonists of the estrogen related receptor (ERR) signaling pathway from Tox21 library - cell viability counter screen (AID 1224834); further: nearly all actives have a fitted effect of over 30% in size; further: potency means the concentration at half of the fitted maximal effect
In short: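 Counter screen run in ERR cells (2,000 cells/well): cells pre-incubated 6 h, then treated with compounds for 17.5 h at 37 C. Fluorescence was read 30 min after CellTiter-Fluor addition.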

[2] = target: Luciferin 4-monooxygenase (Photinus pyralis) (UniProt P08659); test: qHTS assay to identify small molecule inhibitors of firefly luciferase (AID 1224835); further: nearly all actives have a fitted effect of over 25% in size; further: potency means the concentration at half of the fitted maximal effect
In short: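 Quantitative HTS format; KM concentrations of both substrates. Purified P. pyralis FLuc activity quantified from luminescence images.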

[3] = qHTS assay to identify small molecule agonists of the constitutive androstane receptor (CAR) signaling pathway - cell viability counter screen (AID 1224836); further: nearly all actives have a fitted effect of over 45% in size; further: potency means the concentration at half of the fitted maximal effect
In short: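 23 h treatment, 37 C, 5% CO2. Cell line: HepG2 stably expressing hCAR with a CYP2B6-2.2kb construct. Co-treatment: PK11195, 0.75 uM final. Read-out: CellTiter-Fluor fluorescence intensity.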

[4] = qHTS assay to identify small molecule antagonists of the constitutive androstane receptor (CAR) signaling pathway - cell viability counter screen (AID 1224837); further: nearly all actives have a fitted effect of over 45% in size; further: potency means the concentration at half of the fitted maximal effect
In short: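 CITCO at 50 nM final was added alongside compounds (15 concentrations) to double-stable hCAR/CYP2B6-2.2kb HepG2 cells. Following 23 hr at 37 C, cell viability was quantified by CellTiter-Fluor fluorescence intensity.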

[5] = target: Nuclear receptor subfamily 1 group I member 3 (Homo sapiens) (UniProt Q14994); test: qHTS assay to identify small molecule antagonists of the constitutive androstane receptor (CAR) signaling pathway (AID 1224838); further: nearly all actives have a fitted effect of over 40% in size
In short: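 Inhibition of CITCO-driven (50 nM final) CYP2B6 reporter expression is measured in HepG2 cells stably carrying hCAR. Fifteen compound concentrations are applied for 24 h at 37 C, followed by luciferase luminescence.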

[6] = target: Nuclear receptor subfamily 1 group I member 3 (Homo sapiens) (UniProt Q14994); test: qHTS assay to identify small molecule agonists of the constitutive androstane receptor (CAR) signaling pathway (AID 1224839); further: nearly all actives have a fitted effect of over 15% in size; further: potency means the concentration at half of the fitted maximal effect
In short: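 Compounds tested at 15 concentrations on HepG2 cells stably harbouring hCAR and CYP2B6-2.2kb reporter constructs, co-treated with PK11195 (0.75 uM final), 24 h at 37 C; luminescent reporter signal quantified.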

[7] = qHTS assay to identify small molecule antagonists of the estrogen related receptor signaling pathway with the pleiotropic PPARgamma coactivator (PGC) from Tox21 10K library - cell viability counter screen (AID 1224840; active means well fitted cell-killing curve with a large enough effect in the repeat runs, not every such curve was filed as active; further: nearly all actives have a fitted effect of over 40% in size; further: potency means the concentration at half of the fitted maximal effect)
In short: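 Readout: fluorescence intensity from CellTiter-Fluor after 30 min at 37 C/5% CO2. Preceded by 17.5 h treatment of PGC/ERR cells with DMSO-dissolved compounds, added 6 h post-seeding.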

[8] = target: Thyrotropin receptor (Homo sapiens) (UniProt P16473); test: qHTS assay to identify small molecule agonists of the thyroid stimulating hormone receptor (TSHR) signaling pathway (AID 1224843; calls by dose curve; further: nearly all actives have a fitted effect of over 45% in size; further: potency means the concentration at half of the fitted maximal effect)
In short: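 Compounds are titrated over 15 concentrations, in triplicate, onto TSHR-HEK293 cells seeded at 800/well. Plates sit 30 min at room temperature before cAMP-d2 and anti-cAMP cryptate are added; signal is read after a further hour.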

[9] = qHTS assay to identify small molecule antagonists of the estrogen related receptor signaling pathway with the pleiotropic PPARgamma coactivator (PGC) from Tox21 10K library (AID 1224841; call rule not given here; further: actives are mostly falling curves and most rising ones were filed inactive; nearly all actives have a fitted effect of over 50% in size; further: potency means the concentration at half of the fitted maximal effect)
In short: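 One-Glo luminescence, measured after half an hour at room temperature, quantified reporter output of PGC/ERR cells. These had been plated at 2,000 per well, incubated 6 h, dosed with compounds in DMSO, then kept 18 h at 37 C.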

[10] = qHTS assay to identify small molecule agonists of the estrogen related receptor signaling pathway with the pleiotropic PPARgamma coactivator (PGC) from Tox21 10K library (AID 1224842); further: nearly all actives have a fitted effect of over 15% in size
In short: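 PGC/ERR reporter cells (NTP line) were seeded 2,000 per well, rested 6 h at 37 C/5% CO2, then pin-dosed with compounds in DMSO for 18 h at 37 C; luciferase read by One-Glo luminescence after 30 min at room temperature.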

Chain of Nuclear receptor subfamily 1 group I member 3 (Homo sapiens) (Q14994 whole entry, looked up): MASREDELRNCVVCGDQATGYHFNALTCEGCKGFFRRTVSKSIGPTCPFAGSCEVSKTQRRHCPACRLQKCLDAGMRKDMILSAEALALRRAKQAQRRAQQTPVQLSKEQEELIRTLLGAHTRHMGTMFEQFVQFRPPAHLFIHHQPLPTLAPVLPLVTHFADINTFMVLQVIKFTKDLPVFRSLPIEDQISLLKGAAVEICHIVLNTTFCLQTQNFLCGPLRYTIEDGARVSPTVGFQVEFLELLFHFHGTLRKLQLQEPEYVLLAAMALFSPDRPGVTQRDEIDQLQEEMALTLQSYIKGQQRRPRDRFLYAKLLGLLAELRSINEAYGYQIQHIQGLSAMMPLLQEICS
Chain of Thyrotropin receptor (Homo sapiens) (P16473 whole entry, looked up): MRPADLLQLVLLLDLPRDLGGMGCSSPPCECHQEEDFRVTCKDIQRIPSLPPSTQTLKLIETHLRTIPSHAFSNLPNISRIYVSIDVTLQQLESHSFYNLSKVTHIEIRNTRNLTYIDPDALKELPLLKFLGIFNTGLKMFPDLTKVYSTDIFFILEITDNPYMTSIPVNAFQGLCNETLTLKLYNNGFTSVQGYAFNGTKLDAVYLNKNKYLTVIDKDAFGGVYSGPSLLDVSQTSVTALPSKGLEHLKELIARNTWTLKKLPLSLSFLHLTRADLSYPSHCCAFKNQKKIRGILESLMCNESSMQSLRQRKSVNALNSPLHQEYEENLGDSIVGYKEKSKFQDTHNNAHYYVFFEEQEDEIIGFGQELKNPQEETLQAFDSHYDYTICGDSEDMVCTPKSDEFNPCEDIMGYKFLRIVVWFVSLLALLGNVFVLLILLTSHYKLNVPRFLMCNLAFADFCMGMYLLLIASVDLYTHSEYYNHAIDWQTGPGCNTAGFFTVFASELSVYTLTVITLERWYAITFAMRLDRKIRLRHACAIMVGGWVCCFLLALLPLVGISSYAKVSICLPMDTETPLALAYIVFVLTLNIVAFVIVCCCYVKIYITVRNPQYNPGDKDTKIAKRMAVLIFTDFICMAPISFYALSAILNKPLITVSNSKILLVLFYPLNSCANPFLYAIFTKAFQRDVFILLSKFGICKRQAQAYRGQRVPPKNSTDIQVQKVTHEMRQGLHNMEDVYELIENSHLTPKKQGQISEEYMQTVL
Chain of Luciferin 4-monooxygenase (Photinus pyralis) (P08659 whole entry, looked up): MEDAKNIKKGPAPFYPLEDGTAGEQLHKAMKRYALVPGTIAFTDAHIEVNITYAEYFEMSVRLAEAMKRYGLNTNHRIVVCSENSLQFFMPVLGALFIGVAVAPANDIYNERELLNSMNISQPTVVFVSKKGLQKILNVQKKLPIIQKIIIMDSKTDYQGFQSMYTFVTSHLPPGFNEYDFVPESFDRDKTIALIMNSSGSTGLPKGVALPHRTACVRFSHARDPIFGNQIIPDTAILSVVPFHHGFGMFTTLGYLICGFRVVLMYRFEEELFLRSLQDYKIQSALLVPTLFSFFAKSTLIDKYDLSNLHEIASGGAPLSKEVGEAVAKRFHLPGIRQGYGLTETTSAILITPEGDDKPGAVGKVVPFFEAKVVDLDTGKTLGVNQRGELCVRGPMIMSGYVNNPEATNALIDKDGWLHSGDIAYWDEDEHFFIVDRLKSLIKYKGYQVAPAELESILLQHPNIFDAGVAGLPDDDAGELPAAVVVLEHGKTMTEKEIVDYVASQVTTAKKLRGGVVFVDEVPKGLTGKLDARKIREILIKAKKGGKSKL

CSC(C)(C)/C=N/O
Potency [1]: inactive
Potency [2]: inactive
Potency [3]: inactive
Potency [4]: inactive
Potency [5]: inactive
Potency [6]: inactive
Potency [7]: inactive
Potency [8]: inactive

OCC(Br)CBr (stereo not given)
Potency [1]: inactive
Potency [2]: inactive
Potency [3]: inactive
Potency [4]: inactive
Potency [5]: inactive
Potency [6]: inactive
Potency [7]: inactive
Potency [8]: inactive

CC(Cl)CCl (stereo not given)
Potency [1]: inactive
Potency [2]: inactive
Potency [3]: inactive
Potency [4]: inactive
Potency [5]: inactive
Potency [6]: inactive
Potency [7]: inactive
Potency [8]: inactive

ClC1=C(Cl)[C@]2(Cl)[C@H]3[C@H]([C@@H]4C=C[C@H]3C4)[C@@]1(Cl)C2(Cl)Cl
Potency [1]: inactive
Potency [2]: inactive
Potency [3]: inactive
Potency [4]: inactive
Potency [5]: inactive
Potency [6]: 13.7 µM (active)
Potency [8]: 19.3 µM (active) and 13.7 µM (active)

Clc1ccc(C(Cl)(Cl)Cl)cc1Cl
Potency [1]: inactive
Potency [2]: inactive
Potency [3]: inactive
Potency [4]: inactive
Potency [5]: inactive
Potency [7]: inactive

COc1cnc(OC)n2nc(NS(=O)(=O)c3c(OCC(F)F)cccc3C(F)(F)F)nc12
Potency [1]: inactive
Potency [2]: inactive
Potency [3]: inactive
Potency [4]: inactive
Potency [6]: inactive
Potency [7]: inactive
Potency [9]: inactive
Potency [10]: inactive

O=S1OCC2C(CO1)C1(Cl)C(Cl)=C(Cl)C2(Cl)C1(Cl)Cl (stereo not given)
Potency [1]: 54.5 µM (active)
Potency [2]: inactive
Potency [3]: inactive
Potency [4]: inactive
Potency [5]: inactive
Potency [6]: 30.7 µM (active) and 17.2 µM (active)
Potency [8]: 4.33 µM (active) and 8.63 µM (active)

CCC1(CC)C(=O)N=C(O)NC1=O
Potency [1]: inactive
Potency [2]: inactive
Potency [3]: inactive
Potency [4]: inactive
Potency [6]: inactive
Potency [7]: inactive

CCOP(=O)(OCC)Oc1cc(C)nc(C(C)C)n1
Potency [1]: inactive
Potency [2]: inactive
Potency [3]: inactive
Potency [4]: inactive
Potency [7]: inactive
Potency [9]: inactive
Potency [10]: inactive
Potency [8]: inactive

CCN(CC)CCN1C(=O)CN=C(c2ccccc2F)c2cc(Cl)ccc21
Potency [1]: inactive
Potency [2]: inactive
Potency [3]: inactive
Potency [4]: inactive
Potency [7]: inactive
Potency [9]: inactive
Potency [10]: inactive
Potency [8]: inactive

Fc1ccc(C(OCCN2CCN(CCCc3ccccc3)CC2)c2ccc(F)cc2)cc1
Potency [1]: 26.6 µM (active)
Potency [2]: inactive
Potency [3]: 21.1 µM (active)
Potency [4]: 21.1 µM (active)
Potency [6]: inactive
Potency [7]: 26.6 µM (active)
Potency [9]: 11.9 µM (active)
Potency [10]: inactive
Potency [8]: inactive

COC(=O)c1ccccc1S(=O)(=O)NC(=O)Nc1nc(C)nc(OC)n1
Potency [1]: inactive
Potency [2]: inactive
Potency [3]: inactive
Potency [4]: inactive
Potency [7]: inactive
Potency [8]: inactive

Cc1c([N+](=O)[O-])cc2c(c1[N+](=O)[O-])C(C)(C)CC2(C)C
Potency [1]: inactive
Potency [2]: inactive
Potency [3]: inactive
Potency [4]: inactive
Potency [6]: 12.2 µM (active)
Potency [7]: inactive
Potency [9]: 30.6 µM (active)
Potency [10]: inactive
Potency [8]: 48.6 µM (active)

CCC(C)Nc1c([N+](=O)[O-])cc(C(C)(C)C)cc1[N+](=O)[O-] (stereo not given)
Potency [1]: inactive
Potency [2]: 71 µM (active)
Potency [3]: inactive
Potency [4]: inactive
Potency [7]: inactive
Potency [9]: inactive
Potency [10]: inactive

CCC[CH2][Sn]([CH2]CCC)([O]C(C)=O)[O]C(C)=O
Potency [1]: 0.138 µM (active)
Potency [2]: inactive
Potency [3]: 0.437 µM (active)
Potency [4]: 0.437 µM (active)
Potency [7]: 0.138 µM (active)
Potency [9]: 0.0347 µM (active)
Potency [10]: inactive
Potency [8]: inactive

N#Cc1sc2c(=O)c3ccccc3c(=O)c=2sc1C#N
Potency [1]: 48.6 µM (active)
Potency [2]: 4.48 µM (active)
Potency [3]: 8.63 µM (active)
Potency [4]: 6.11 µM (active)
Potency [6]: 2.17 µM (active)
Potency [7]: 48.6 µM (active)
Potency [10]: inactive

CCOP(=S)(OCC)Oc1cc(C)nc(N(CC)CC)n1
Potency [1]: inactive
Potency [2]: inactive
Potency [3]: inactive
Potency [4]: inactive
Potency [6]: 19.3 µM (active)
Potency [10]: inactive

CN1C2CCC(C)(C)C1CC(OC(=O)C(O)(c1cccs1)c1cccs1)C2 (stereo not given)
Potency [1]: inactive
Potency [2]: inactive
Potency [3]: inactive
Potency [4]: inactive
Potency [6]: inactive
Potency [7]: inactive
Potency [8]: inactive

O=c1[nH]c2cc(Cl)ccc2n1C1CCNCC1
Potency [1]: inactive
Potency [2]: inactive
Potency [3]: inactive
Potency [4]: inactive
Potency [6]: inactive
Potency [7]: inactive
Potency [9]: inactive
Potency [10]: inactive
Potency [8]: inactive

C=CCBr
Potency [1]: inactive
Potency [2]: inactive
Potency [3]: inactive
Potency [4]: inactive
Potency [6]: inactive
Potency [7]: inactive
Potency [8]: inactive

CC(C)N(C(=O)CCl)c1ccccc1
Potency [1]: 21.7 µM (active)
Potency [2]: inactive
Potency [3]: 68.6 µM (active) and 61.1 µM (active)
Potency [4]: 54.5 µM (active) and 48.6 µM (active)
Potency [6]: inactive
Potency [7]: 30.6 µM (active)
Potency [9]: 9.69 µM (active) and 6.11 µM (active)
Potency [10]: inactive
Potency [8]: inactive

CCCCN(CCCC)C(=S)[S-].CCCCN(CCCC)C(=S)[S-].[Ni+2]
Potency [1]: inactive
Potency [2]: inactive
Potency [3]: inactive
Potency [4]: inactive
Potency [7]: inactive
Potency [9]: 0.237 µM (active)
Potency [10]: inactive

CSC(=O)c1c(C(F)F)nc(C(F)(F)F)c(C(=O)SC)c1CC(C)C
Potency [1]: inactive
Potency [2]: inactive
Potency [3]: inactive
Potency [4]: inactive
Potency [7]: inactive

CCCCC(CC)COC(=O)c1ccccc1C(=O)OCC(CC)CCCC (stereo not given)
Potency [1]: inactive
Potency [2]: inactive
Potency [3]: inactive
Potency [4]: inactive
Potency [6]: 17.2 µM (active)
Potency [7]: inactive
Potency [8]: 3.86 µM (active)

Cc1nn(-c2cc(NS(C)(=O)=O)c(Cl)cc2Cl)c(=O)n1C(F)F
Potency [1]: inactive
Potency [2]: inactive
Potency [3]: inactive
Potency [4]: inactive
Potency [7]: inactive
Potency [9]: inactive
Potency [10]: inactive
Potency [8]: inactive
